In PubChem BioAssay (EPA / NIEHS):
The source made the active and inactive calls. Rule for the calls: active = hit-call score of the fitted dose curve at least 0.9, where 1 is the maximum; inactive = score below 0.9.

Read-out: Cytochrome P450 (CYP24A1), CYP24A1 (gene 1591)
Test: LTEA_HepaRG_CYP24A1: Life Technologies and Expression Analysis (LTEA) Assay for Cytochrome P450 (CYP24A1) using HepaRG (AID 2283478)
Details: mRNA level, 48 h; actives raise or lower the signal
How it was run: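 HepaRG cells plated 48 h, then exposed in duplicate in serum-free induction medium for 48 h to 8-point half-log series from 100 uM in 0.5% DMSO. CYP24A1 mRNA by Fluidigm qRT-PCR, normalized to ACTB, GAPDH, POLR2A; bidirectional fit versus DMSO.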

How did the outcome turn out when `N#Cc1c(Cl)cccc1Cl` was run?
The outcome was “inactive”.

For `CCN(CC)C(=O)C(C)Oc1cccc2ccccc12` (stereo not given), which outcome is on record?
The outcome was “inactive”.

`CC1(C)C(C(=O)OC(C#N)c2cccc(Oc3ccccc3)c2)C1(C)C` (stereo not given) was tested. Which outcome did it give?
Its outcome is “inactive”.

For `CC(C)Nc1nc(Cl)nc(NC(C)C)n1`, which outcome is on record?
The outcome was “inactive”.

Which outcome does the source give for `N#Cc1c[nH]cc1-c1cccc2c1OC(F)(F)O2` here?
Its outcome is “inactive”.

How did the outcome turn out when `Cn1c(-c2ccccc2)cc(-c2ccccc2)[n+]1C` was run?
The outcome was “inactive”.

How did the outcome turn out when `CCCN(CC)CC1COC2(CCC(C(C)(C)C)CC2)O1` (stereo not given) was run?
The outcome was “inactive”.

How did the outcome turn out when `CCNP(=S)(OC)O/C(C)=C/C(=O)OC(C)C` (stereo not given) was run?
Its outcome is “inactive”.

`CS(=O)(=O)c1ccc(C(=O)C2C(=O)CCCC2=O)c([N+](=O)[O-])c1` was tested. Which outcome did it give?
The outcome was “inactive”.

How did the AC50 turn out when `COP(=S)(OC)Oc1ccc([N+](=O)[O-])c(C)c1` was run?
Its AC50 is 0.00316 µM (active).

With `COC(=O)NC(=S)Nc1ccccc1NC(=S)NC(=O)OC` as the molecule, how does the outcome read?
The outcome was “inactive”.

How did the outcome turn out when `CC(C)(C)C(=O)C(Oc1ccc(Cl)cc1)n1cncn1` (stereo not given) was run?
The outcome was “inactive”.

For `CCCCOCN(C(=O)CCl)c1c(CC)cccc1CC`, which outcome is on record?
Its outcome is “inactive”.

Read-out: Cytochrome P450 (CYP1A2), CYP1A2 (gene 1544)
Test: LTEA_HepaRG_CYP1A2: Life Technologies and Expression Analysis (LTEA) Assay for Cytochrome P450 (CYP1A2) using HepaRG (AID 2283479);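 for AC50: TaqMan qRT-PCR transcript level normalized to ACTB GAPDH and POLR2A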
Details: mRNA level, 48 h; actives raise or lower the signal
How it was run: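 Differentiated human HepaRG cells in serum-free induction medium exposed 48 hours in duplicate to 8 half-log concentrations from 100 uM, 0.5% DMSO. CYP1A2 mRNA quantified by qRT-PCR, normalized to ACTB, GAPDH and POLR2A; bidirectional fitting versus DMSO.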

`CCCCC(O)(Cn1cncn1)c1ccc(Cl)cc1Cl` (stereo not given) was tested. Which AC50 did it give?
The AC50 was 87.4 µM (active).

With `CC(C)N1C(=O)c2ccccc2NS1(=O)=O` as the molecule, how does the outcome read?
Its outcome is “inactive”.

With `O=C(Nc1ccccc1-c1ccc(Cl)cc1)c1cccnc1Cl` as the molecule, how does the outcome read?
Its outcome is “inactive”.

`N#CN=C1SCCN1Cc1ccc(Cl)nc1` was tested. Which outcome did it give?
The outcome was “inactive”.

For `Cc1c(COC(=O)[C@@H]2[C@H](/C=C(\Cl)C(F)(F)F)C2(C)C)cccc1-c1ccccc1`, which AC50 is on record?
The AC50 was 76.3 µM (active).

With `CC(C)C1(C)N=C(c2ncccc2C(=O)O)NC1=O` (stereo not given) as the molecule, how does the outcome read?
Its outcome is “inactive”.

Which outcome does the source give for `CCCC(=NOCC)C1=C(O)CC(CC(C)SCC)CC1=O` (stereo not given) here?
The outcome was “inactive”.

For `Clc1cccc(C(Cl)(Cl)Cl)n1`, which outcome is on record?
The outcome was “inactive”.

`CN/C(=N\[N+](=O)[O-])NCc1cnc(Cl)s1` was tested. Which outcome did it give?
Its outcome is “inactive”.

How did the AC50 turn out when `CCN(CC)c1nc(C)cc(OP(=S)(OC)OC)n1` was run?
The AC50 was 38 µM (active).

With `COCC(C)N(C(=O)CCl)c1c(C)csc1C` (stereo not given) as the molecule, how does the outcome read?
The outcome was “inactive”.

Which AC50 does the source give for `Nc1cnn(-c2ccccc2)c(=O)c1Cl` here?
Its AC50 is 80.6 µM (active).

With `CCN(CC)C(=O)C(C)Oc1cccc2ccccc12` (stereo not given) as the molecule, how does the AC50 read?
The AC50 was 26.4 µM (active).

With `CC1(C)C(C(=O)OC(C#N)c2cccc(Oc3ccccc3)c2)C1(C)C` (stereo not given) as the molecule, how does the AC50 read?
Its AC50 is 39.6 µM (active).

How did the outcome turn out when `CCCN(CC)CC1COC2(CCC(C(C)(C)C)CC2)O1` (stereo not given) was run?
Its outcome is “inactive”.

With `COP(=S)(OC)Oc1ccc([N+](=O)[O-])c(C)c1` as the molecule, how does the AC50 read?
Its AC50 is 50 µM (active).

For `COC(=O)NC(=S)Nc1ccccc1NC(=S)NC(=O)OC`, which AC50 is on record?
Its AC50 is 39 µM (active).
